Common to all, as to test: qHTS profiling for inhibitors of Plasmodium falciparum proliferation (AID 504749); further: nearly all actives have a fitted effect of over 60% in size
What all share (conditions): P. falciparum in erythrocytes, SYBR Green DNA, 72 h; series mostly up to 28.7 µM

The test system of one assay is DFO2036. The essentials:
(§1)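 P. falciparum-infected erythrocytes (0.3% parasitemia, 2.5% hematocrit final) were exposed to compounds for 72 h at 37 C in 5% CO2, then lysed with SYBR Green buffer overnight at room temperature; parasite DNA fluorescence was normalized to artemisinin and DMSO controls.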

Another assay deals with DIV14. The essentials:
as §1

The subject of another assay is DIV17. The essentials: as §1
The next assay relates to DIV30. The essentials:
as §1

In another assay the test system is ECU. The essentials: as §1
In another assay the test system is FAB9. The method, boiled down: as §1
The test system of another assay is HB3. The method, boiled down: as §1
The subject of the next assay is ICS. The essentials:
as §1

The subject of another assay is Dd2. The method, boiled down: as §1
The next assay deals with GB4. The method, boiled down: as §1

Drawing on PubChem BioAssay (NCATS), this text covers Potency for 20 compounds.

Inconclusive results are not listed. Calls of active or inactive are those of the source. The call rests on the fitted dose curve; in most records, active means well fitted inhibition curve with a large enough effect; inconclusive means small, poorly fitted or top-dose-only effect; inactive means flat fitted curve, though single readings scatter.
Potency means the concentration at half of the fitted maximal effect.

Take `CCC(C(=O)OCCN(CC)CC)c1ccccc1` (stereo unspecified): the Potency result with DFO2036, with DIV14, in the assay on DIV17, with DIV30, in the assay on ECU and in the assay with FAB9 was “inactive” throughout. For the same compound, the Potency entry in the assay on HB3 and with ICS was “inactive” in each case.
For `CCOC(=O)n1ccn(C)c1=S`, the Potency entry in the assay with DFO2036, in the assay with DIV14, in the assay with DIV17, with DIV30, with Dd2 and with ECU was “inactive” each time. Also, the Potency result in the assay on FAB9, with GB4, with HB3 and with ICS was “inactive” in each case.
Regarding `COc1c(C)c2c(c(O)c1C/C=C(\C)CCC(=O)O)C(=O)OC2`, the Potency was 2.51 µM (active) in the assay on DFO2036; 6.42 µM (active) in the assay on DIV14; 6.42 µM (active) in the assay on DIV17; 5.1 µM (active) in the assay with DIV30; 3.55 µM (active) in the assay with Dd2; 5.01 µM (active) in the assay with ECU. Besides, the figures for the Potency in the assay with GB4 and in the assay on ICS were 5.1 µM (active) and 3.55 µM (active), respectively.
As to `O=C(CCCN1CCC(O)(c2ccc(Br)cc2)CC1)c1ccc(F)cc1`, the Potency result in the assay with DFO2036, in the assay with ECU and in the assay with FAB9 was “inactive” each time. The Potency in the assay on DIV14 is 5.73 µM (active); with DIV17, 6.42 µM (active); with Dd2, 3.55 µM (active); in the assay with GB4, 5.73 µM (active); in the assay with ICS, 3.55 µM (active).
For the compound `O=S1(=O)c2cccc3cccc(c23)N1CCCN1CCN(c2ccc(F)cc2)CC1`, the Potency entry in the assay on DFO2036, with DIV30, with Dd2, in the assay on ECU, with FAB9 and in the assay with GB4 was “inactive” in each case. Besides, the Potency entry in the assay on HB3 is “inactive”.
On to `CC(C)COC(=O)c1ccc(N)cc1`, for which the Potency result in the assay on DFO2036, with DIV17, in the assay with DIV30, in the assay on Dd2, in the assay with ECU and in the assay on FAB9 was “inactive” in each case. In addition, the Potency entry with GB4, with HB3 and in the assay with ICS was “inactive” each time.
`O=C1[C@H]2CCCC[C@H]2C(=O)N1CCCCN1CCN(c2nsc3ccccc23)CC1`: the Potency result with DFO2036, with DIV30, in the assay on Dd2, in the assay with ECU and in the assay with FAB9 was “inactive” throughout.
Regarding `CCCCOc1cc(C(=O)NCCN(CC)CC)c2ccccc2n1`, the Potency result in the assay on DFO2036, in the assay with DIV17, in the assay with DIV30, in the assay with Dd2, in the assay on ECU and in the assay with FAB9 was “inactive” throughout. For the same compound, the Potency result with HB3 was “inactive”.
Regarding `CN(C)C(=S)SC(=S)N(C)C`, the Potency is 10 µM (active) with DFO2036; 13.5 µM (active) in the assay on DIV14; 12 µM (active) in the assay with DIV30; 7.08 µM (active) in the assay with Dd2; 1.12 µM (active) in the assay with ECU; 13.5 µM (active) with GB4. For the same compound, the Potency in the assay with HB3 and in the assay on ICS was 5.01 µM (active) in each case.
`COc1cc(-c2ccc(=O)[nH]n2)ccc1OC(F)F`: the Potency in the assay on DFO2036 was 0.501 µM (active). For the same compound, the Potency result in the assay on DIV14, with Dd2, in the assay with ECU, in the assay with GB4, in the assay with HB3 and in the assay on ICS was “inactive” throughout.
Take `O=C(CCN1CCC(c2ccccc2)C1)c1ccc2c(c1)OCCO2` (stereo unspecified): the Potency result with DFO2036, with DIV30, in the assay on Dd2, in the assay on ECU, with FAB9 and in the assay on HB3 was “inactive” each time. The Potency result in the assay on ICS is “inactive”.
As for `CC/C(=C(/CC)c1ccc(O)cc1)c1ccc(O)cc1`, the Potency entry in the assay on DFO2036, with DIV17, in the assay on DIV30, in the assay on Dd2, in the assay with ECU and in the assay with FAB9 was “inactive” each time. In the assay on HB3, the Potency entry was “inactive”.
`CCCCC1=NC2(CCCC2)C(=O)N1Cc1ccc(-c2ccccc2-c2nn[nH]n2)cc1`: the Potency entry in the assay with DFO2036, in the assay with DIV17, in the assay with DIV30, in the assay with Dd2, in the assay on ECU and in the assay with FAB9 was “inactive” throughout. Moreover, the Potency entry in the assay with HB3 is “inactive”.
As for `CCCCCCCCCCOCC(O)CN` (stereo unspecified), the Potency entry in the assay on DFO2036, in the assay with FAB9 and in the assay with HB3 was “inactive” in each case. In addition, the Potency is 10.7 µM (active) in the assay with DIV14, 12.6 µM (active) in the assay with Dd2, 9.53 µM (active) with GB4 and 11.2 µM (active) in the assay with ICS.
Turning to `CN(C(=O)CN(CCO)CC(=O)N(C)C(C)(C)Cc1ccccc1)C(C)(C)Cc1ccccc1`, the Potency result in the assay on DFO2036, in the assay with DIV30, in the assay on Dd2, in the assay with ECU, with FAB9 and in the assay with HB3 was “inactive” throughout.
As for `C#C[C@]1(O)CC[C@H]2[C@@H]3CCc4cc(OC5CCCC5)ccc4[C@H]3CC[C@@]21C`, the Potency result with DFO2036, in the assay on DIV17, in the assay with DIV30, in the assay on Dd2, in the assay on ECU and with FAB9 was “inactive” each time. For the same compound, the Potency result in the assay on HB3 was “inactive”.
Regarding `CCOc1ccc(Cc2nccc3cc(OCC)c(OCC)cc23)cc1OCC`, the Potency entry with DFO2036, in the assay with DIV14, with DIV17, in the assay with Dd2, in the assay with ECU and in the assay on FAB9 was “inactive” throughout. Also, the Potency entry in the assay with ICS is “inactive”.
For the compound `Nc1cc(Cl)c(NC2=NCCN2)c(Cl)c1`, the Potency result with DFO2036, in the assay with DIV17, in the assay with DIV30, with Dd2, in the assay on ECU and with FAB9 was “inactive” each time. The Potency entry in the assay on GB4, in the assay with HB3 and with ICS was “inactive” each time.
`CCCN1CCCC[C@H]1C(=O)Nc1c(C)cccc1C`: the Potency result in the assay on DFO2036, with DIV30, in the assay with ECU, in the assay on FAB9, in the assay with HB3 and in the assay on ICS was “inactive” throughout. Besides, the Potency with GB4 was 15.1 µM (active).
Turning to `c1ccc(OCc2ccc(CCCN3CCOCC3)cc2)cc1`, the Potency result in the assay with DFO2036, in the assay on FAB9 and with HB3 was “inactive” throughout. Further, the Potency in the assay with DIV14 was 8.49 µM (active); with DIV17 it was 6.75 µM (active).
